The record followed here is PubChem BioAssay (EPA / NIEHS).

Inconclusive results are not listed. Calls of active or inactive are those of the source. The calls were made as follows: active = hit-call score of the fitted dose curve at least 0.9, where 1 is the maximum; inconclusive = response in the unintended direction; inactive = score below 0.9.

Broadly, the AC50 is the concentration at which the activity in the assay is half-maximal.

Sequence of Retinoic acid receptor RXR-alpha (Homo sapiens) (P19793 whole entry, looked up, the tested form may be a part): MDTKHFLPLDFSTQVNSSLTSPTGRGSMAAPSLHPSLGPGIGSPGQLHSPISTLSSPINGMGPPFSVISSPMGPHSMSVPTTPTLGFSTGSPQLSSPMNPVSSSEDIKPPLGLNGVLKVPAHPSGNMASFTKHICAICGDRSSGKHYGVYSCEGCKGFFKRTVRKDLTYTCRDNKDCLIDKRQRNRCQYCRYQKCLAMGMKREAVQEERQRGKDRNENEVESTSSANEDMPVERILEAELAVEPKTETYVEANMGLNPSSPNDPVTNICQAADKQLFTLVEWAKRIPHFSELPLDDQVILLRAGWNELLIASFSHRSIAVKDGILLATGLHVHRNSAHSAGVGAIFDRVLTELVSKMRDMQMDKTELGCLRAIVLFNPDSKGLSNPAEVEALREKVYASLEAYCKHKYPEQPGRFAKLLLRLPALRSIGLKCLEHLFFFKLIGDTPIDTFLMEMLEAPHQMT

In this assay the target is Retinoic acid receptor RXR-alpha (Homo sapiens) (UniProt P19793). Description: OT_NURR1_NURR1RXRa_1440: Odyssey Thera (OT) 24-hour HEK293T Protein Complementation Assay for Nurr1/retinoid X receptor (RXR) (AID 2283386). As to the method:
OT_NURR1_NURR1RXRa_1440 is a cell-based assay that uses HEK293T, a human kidney cell line, with measurements taken at 24 hours after chemical dosing in a 384-well plate.OT_NURR1_NURR1RXRa_1440 is one of one assay component(s) measured or calculated from the OT_NURR1_NURR1RXRa_1440 assay. It is designed to make measurements of protein fragment complementation, a form of binding reporter, as detected with fluorescence intensity signals by Protein-fragment Complementation technology.Data from the assay component OT_NURR1_NURR1RXRa_1440 was analyzed into 1 assay endpoint. This assay endpoint, OT_NURR1_NURR1RXRa_1440, was analyzed in the positive analysis fitting direction relative to DMSO as the negative control and baseline of activity. Using a type of binding reporter, measures of receptor for gain-of-signal activity can be used to understand the binding at the pathway-level as they relate to the gene RXRA. Furthermore, this assay endpoint can be referred to as a primary readout, because the performed assay has only produced 1 assay endpoint. To generalize the intended target to other relatable targets, this assay endpoint is annotated to the nuclear receptor intended target family, where the subfamily is non-steroidal.
Protein-fragment complementation assay, or PCA, is a method for the identification and quantification of protein-protein interactions. In the PCA, the proteins of interest ("bait" and "prey") are each covalently linked to fragments of a third protein (e.g. DHFR, which acts as a "reporter"). Interaction between the bait and the prey proteins brings the fragments of the reporter protein in close proximity to allow them to form a functional reporter protein whose activity can be measured.
On to `Cc1ccc(S(=O)(=O)Oc2ccc(N=Nc3ccc(-c4ccc(N=Nc5c(O)ccc6cc(S(=O)(=O)O)cc(S(=O)(=O)O)c56)c(C)c4)cc3C)cc2)cc1`, for which the call was inactive. Still for that read-out and setting: then `CC(C)c1ccccc1O`, with “inactive”; and `OCC(O)c1ccccc1` (stereo not given), with “inactive”; and `C#CC(C)(O)CC(C)C` (stereo not given), with “inactive”.

Take `O=C1NC2NC(=O)NC2N1` (stereo not given): the call was inactive. Same read-out and setting: then `OCC#CCO`, with “inactive”; and `OCCc1ccccc1`, with “inactive”; and `CN1CCOCC1`, with “inactive”. Still for that read-out and setting: the value for `CCCCCC(C)=O` was “inactive”; that for `CCCCOC(=O)CCCCCCCC(=O)OCCCC` was “inactive”. For `C=C[Si]1(C)O[Si](C)(C=C)O[Si](C)(C=C)O[Si](C)(C=C)O1` (stereo not given), the molecule was classed as inactive. The same measure, in the same setting: the value for `O=P(O)(O)O` was “inactive”; that for `CCC(=O)O[C@@H]1C[C@H]2CC[C@]1(C)C2(C)C` was “inactive”. As for `O=[N+]([O-])c1ccc(O)cc1C(F)(F)F`, the AC50 was 86.8 µM (active). Take `Cc1cc(=O)oc2cc(N(C)C)ccc12`: the outcome was inactive.

Consider `CCCCCCCCCCCCCC(=O)OCC(O)CO` (stereo not given), for which the molecule was classed as inactive.

With `O=C(O)CCCCCCCCC(=O)O`, the call was inactive.

On to `CC(C)Nc1nc(N)nc(Cl)n1`, for which the result was inactive.

For the molecule `CCCC(C)=O`, the molecule was classed as inactive. As to `Nc1ccccc1[N+](=O)[O-]`, the call was inactive. The same measure, in the same setting: then `COCCOCCOCCO`, with “inactive”; and `Cc1cc(S(=O)(=O)O)ccc1N=Nc1c(O)ccc2ccccc12`, with “inactive”. The same measure, in the same setting: then `COC(=O)c1ccc(C)cc1C1=NC(C)(C(C)C)C(=O)N1` (stereo not given) (tested in a mixture with another compound), with “inactive”.

Consider `CC(C)CC(C)CC(O)CC(C)C` (stereo not given), for which the result was inactive. Take `C=Cc1ccc(C)cc1`: the molecule was classed as inactive. Still for that read-out and setting: then `CCCCC(CC)COC(C)=O` (stereo not given), with “inactive”; and `COc1ccccc1N=Nc1c(S(=O)(=O)O)cc2cc(S(=O)(=O)O)cc(NC(C)=O)c2c1O`, with “inactive”; and `CN1C(=O)c2ccccc2C1=O`, with “inactive”. The same measure, in the same setting: the value for `CCC1(C)NC(=O)NC1=O` (stereo not given) was “inactive”.

Regarding `CCc1cc(C(C)(C)C)c(O)c(C(C)(C)C)c1`, the AC50 is 86.2 µM (active). In the case of `CCCCCCCCN1CCCC1=O`, the result was inactive. The same measure, in the same setting: the value for `CCNCCO` was “inactive”; that for `BrCc1cccc(Oc2ccccc2)c1` was “inactive”; that for `CCCCC1CCC(O)CC1` (stereo not given) was “inactive”. Still for that read-out and setting: then `CCCCCCC(=O)c1ccccc1`, with “inactive”; and `C=C1C[C@]23C[C@@]1(O)CC[C@H]2[C@@]12C=C[C@H](O)[C@@](C)(C(=O)O1)[C@H]2[C@@H]3C(=O)O`, with “inactive”. The same measure, in the same setting: the value for `CCOc1ccccc1O` was “inactive”; that for `CCCCCCC(C)(C)S` was “inactive”; that for `CCCCCCCCCCCC(=O)OCC(O)CO` (stereo not given) was “inactive”. In the case of `CC1CCC(C(C)C)C(O)C1` (stereo not given), the call was inactive.
